Data on 32 compounds can be found in PubChem BioAssay (NCATS).

This assay can be described thus: qHTS Assay for Lipid Storage Modulators (AID 1519). As to activity change, negative = inhibition: % is scaled to controls: 0 for no effect and ±100 for the full control effect. To be noted: Drosophila S3 cells, BODIPY lipid droplet/cell ratio, laser cytometry, cells loaded with oleic acid. A digest of the protocol: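 Cells seeded at 5,000 per well were treated with compounds over a concentration series and loaded with oleic acid (400 uM, as added). Lipid droplet fluorescence (488 nm excitation, 500-530 nm channel) was read by laser-scanning cytometry and normalized to 20 uM Triacsin C.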
For orientation: qHTS replaces the single test concentration by a dilution series.

Setting [1] is: measured here: cell count channel max response.
[2] abbreviates: measured here: lipid channel max response.

Several values for one entry are separate records, joined by “and”; a condition that tells them apart may be missing. Equal values may be shown once. Inconclusive results are not listed. Activity calls are given as the source filed them. Calls follow the shape of the full dose curve.

For the compound `C[N+]1(C)CCC(=C(c2ccccc2)c2ccccc2)CC1`, the activity change, negative = inhibition (at 25.7 µM (top of the series)) is 0.0072% (inactive). In addition, the max response is, setting by setting: under setting [1], 2.33%; under setting [2], 0.67%.

In the case of `CC(=O)Nc1ccc(S(=O)(=O)Nc2ccc([N+](=O)[O-])cc2)cc1`, the activity change, negative = inhibition (at 57.5 µM (top of the series)) was 7.58% (inactive). Further, the max response is, setting by setting: under setting [1], 4.05%; under setting [2], 18.4%.

Turning to `Cc1ncc(CO)c(C=O)c1O`, the activity change, negative = inhibition (at 57.5 µM (top of the series)) was -6.06% (inactive). Moreover, the max response runs as follows: under setting [1], -8.99%; under setting [2], -15.3%.

For the compound `CCC(Cc1c(I)cc(I)c(N)c1I)C(=O)O` (stereo unspecified), where the note is “at 57.5 µM (top of the series)”, the activity change, negative = inhibition was 4.6% (inactive). The max response under setting [1] was 19.5% and the max response under setting [2] was determined as 27.1%.

`O=C1C(=O)c2ccccc2C(O)=C1C1CCC(c2ccc(Cl)cc2)CC1` (stereo unspecified): where the note is “at 57.5 µM (top of the series)”, the activity change, negative = inhibition is 10.1% (inactive). Further, the max response under setting [1] was 7.54% and the max response under setting [2] is 21.8%.

For `CCN(CC)CCOC(=O)C(Cc1cccc2ccccc12)CC1CCCO1` (stereo unspecified), the activity change, negative = inhibition (at 57.5 µM (top of the series)) is 2.17% (inactive). Moreover, the max response is, setting by setting: under setting [1], 20.1%; under setting [2], 24.7%.

Turning to `CC(=O)NCCCCCC(=O)O`, the activity change, negative = inhibition (at 57.5 µM (top of the series)) was 4.31% (inactive). In addition, the max response stood at 6.35% under setting [1] and 14.8% under setting [2].

As for `CN1CCC(OC(c2ccccc2)c2ccccc2)CC1`, under “at 25.7 µM (top of the series)”, the activity change, negative = inhibition is -2.89% (inactive). For the same compound, the max response by setting is: under setting [1], -24.7%; under setting [2], -25.4%.

In the case of `OCCOCCN1CCN(C2=Nc3ccccc3Sc3ccccc32)CC1`, the activity change, negative = inhibition (at 57.5 µM (top of the series)) is 5.93% (inactive). The max response under setting [1] was 10.4% and the max response under setting [2] turned out to be 19.3%.

For the compound `N=C(N)N1CCc2ccccc2C1`, the activity change, negative = inhibition (at 25.7 µM (top of the series)) is -0.877% (inactive). Moreover, the max response is -5.56% under setting [1] and -6.4% under setting [2].

Take `CCCCc1cc2ccccc2c(OCCN(C)C)n1`: the activity change, negative = inhibition (at 25.7 µM (top of the series)) is -1.95% (inactive). Moreover, the max response under setting [1] was -12.7% and the max response under setting [2] is -12.3%.

As to `CC(C)NCC(O)c1ccc2ccccc2c1` (stereo unspecified), the activity change, negative = inhibition (at 57.5 µM (top of the series)) was 9.75% (inactive). Also, the max response under setting [1] was found to be 8.22% and the max response under setting [2] is 21.3%.

Regarding `CCCCNc1ccc(C(=O)OCCOCCOCCOCCOCCOCCOCCOCCOCCOC)cc1`, the activity change, negative = inhibition (at 25.7 µM (top of the series)) was -1.21% (inactive). Moreover, the max response under setting [1] was -3.1% and the max response under setting [2] was -4.96%.

As to `CC(C(=O)O)c1cccc(Oc2ccccc2)c1` (stereo unspecified), the activity change, negative = inhibition (at 57.5 µM (top of the series)) was 9.66% (inactive). The max response runs as follows: under setting [1], 14.6%; under setting [2], 29.6%.

`CCCc1ncc(C[n+]2ccccc2C)c(N)n1`: the activity change, negative = inhibition (at 25.7 µM (top of the series)) is -1.66% (inactive). Further, the max response reads like this: under setting [1], 1.76%; under setting [2], 0%.

In the case of `CCCCCN=C(N)N/N=C/c1c[nH]c2ccc(OC)cc12`, the activity change, negative = inhibition (at 57.5 µM (top of the series)) is 10.2% (inactive) and 3.1% (inactive). The max response is, setting by setting: under setting [1], 15.4% and 9.7%; under setting [2], 28.4% and 15.4%.

Turning to `CCCCC(CC)CN1CN(CC(CC)CCCC)CC(C)(N)C1` (stereo unspecified), the activity change, negative = inhibition (at 57.5 µM (top of the series)) was 3.27% (inactive). Besides, the max response was 28.9% under setting [1] and 41.5% under setting [2].

For the compound `C[N+]12CCC(CC1)C(OC(=O)C(O)(c1ccccc1)c1ccccc1)C2` (stereo unspecified), the activity change, negative = inhibition (at 57.5 µM (top of the series)) is 1.37% (inactive). Besides, the max response runs as follows: under setting [1], 13%; under setting [2], 15.6%.

As for `CCN(CC)CCOc1ccc2c(c1)C(=O)c1cc(OCCN(CC)CC)ccc1-2`, the activity change, negative = inhibition (at 57.5 µM (top of the series)) is 7.59% (inactive). In addition, the max response under setting [1] is -3.23% and the max response under setting [2] turned out to be 9.04%.

For `CCc1oc2ccccc2c1C(=O)c1cc(Br)c(O)c(Br)c1`, where the note is “at 25.7 µM (top of the series)”, the activity change, negative = inhibition was 0.0966% (inactive). The max response reads like this: under setting [1], -13%; under setting [2], -17.1%.

Turning to `Nc1ccc(C(=O)NCC(=O)O)cc1`, the activity change, negative = inhibition (at 25.7 µM (top of the series)) is -0.313% (inactive). The max response under setting [1] was -0.767% and the max response under setting [2] worked out at 0.146%.

On to `Nc1ccc(S(=O)(=O)Nc2cnc3ccccc3n2)cc1`, for which the activity change, negative = inhibition (at 25.7 µM (top of the series)) is -4.76% (inactive). Further, the max response by setting is: under setting [1], -5.93%; under setting [2], -10.6%.

With `CCN1CCCC(OC(=O)C(c2ccccc2)c2ccccc2)C1` (stereo unspecified), where the note is “at 57.5 µM (top of the series)”, the activity change, negative = inhibition was -10.7% (inactive). Further, the max response under setting [1] is -5.03% and the max response under setting [2] is -14.3%.

As for `Cc1cc(-c2ccccc2)nnc1NCCN1CCOCC1`, under “at 25.7 µM (top of the series)”, the activity change, negative = inhibition was 1.62% (inactive). Also, the max response reads like this: under setting [1], -6.4%; under setting [2], -4.28%.

With `CC(C)(C)NC[C@H](O)COc1cccc2c1CCCC2=O`, for the setting “at 25.7 µM (top of the series)”, the activity change, negative = inhibition is -0.268% (inactive) and -1.87% (inactive). Also, the max response was -9.82% and 1.67% under setting [1]; -10.4% and -0.857% under setting [2].

For the compound `COC(=O)C(c1ccccc1Cl)N1CCc2sccc2C1` (stereo unspecified), under “at 57.5 µM (top of the series)”, the activity change, negative = inhibition is 8.17% (inactive). Besides, the max response is 3.08% under setting [1] and 15.9% under setting [2].

Consider `CCOC(=O)Nc1ccc2c(c1)N(C(=O)CCN1CCOCC1)c1ccccc1S2`, for which the activity change, negative = inhibition (at 25.7 µM (top of the series)) was -4.54% (inactive). Besides, the max response was -0.906% under setting [1] and -3.86% under setting [2].

As for `O=C(O)P(=O)(O)O`, the activity change, negative = inhibition (at 57.5 µM (top of the series)) is 3.11% (inactive). Also, the max response worked out at 17.9% under setting [1] and 24.7% under setting [2].

Take `COc1cc(C(=O)NCc2ccc(OCCN(C)C)cc2)cc(OC)c1OC`: the activity change, negative = inhibition (at 25.7 µM (top of the series)) is -1.74% (inactive). The max response under setting [1] was -6.84% and the max response under setting [2] was -7.91%.

In the case of `CCc1cc(Cl)c(OC)c(C(=O)NC[C@@H]2CCCN2CC)c1O`, under “at 25.7 µM (top of the series)”, the activity change, negative = inhibition is -7.25% (inactive). Moreover, the max response under setting [1] is -16.4% and the max response under setting [2] was -19.5%.

`CCOC(=O)c1ccc(N)cc1`: the activity change, negative = inhibition (at 25.7 µM (top of the series)) was 4.88% (inactive). Further, the max response by setting is: under setting [1], -2.21%; under setting [2], -0.169%.

Take `COc1cc(C)nc(-n2nc(C)cc2OC)n1`: the activity change, negative = inhibition (at 25.7 µM (top of the series)) was -0.43% (inactive). Besides, the max response is, setting by setting: under setting [1], -1.69%; under setting [2], -3.43%.
